The full data set covers some 7,900 targets. This sample favours those with a hit. About 0.6% of all pairs of compound and target were hits.
Legend:
Experiment in all cases: log2 fold change, soluble protein after heating vs DMSO (PISA); higher = thermal stabilisation; K562 cells, 10 uM, 30 min; active = over 0.2 and 3.5 SD of the protein, either way, in both replicates (recomputed)
saracatinib = compound: CN1CCN(CCOc2cc(OC3CCOCC3)c3c(Nc4c(Cl)ccc5c4OCO5)ncnc3c2)CC1 [saracatinib]
Outline: (§1)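 Aliquots of K562 cells (2×10^6 cells/mL) treated with 10 μM compound for 30 min were heated for 3 min over 48°C-58°C. After pooling and extraction in PBS with 0.5% NP-40 at 4°C, soluble protein from a 21,000xg, 90 min spin was quantified by TMTpro 16plex LC-MS/MS with channel sums equalised. Thermal stability is expressed against control samples, from duplicates, as a log2 fold change.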

sotrastaurin = compound: CN1CCN(c2nc(C3=C(c4c[nH]c5ccccc45)C(=O)NC3=O)c3ccccc3n2)CC1 [sotrastaurin]
Outline: as §1

alvocidib = compound: CN1CC[C@H](c2c(O)cc(O)c3c(=O)cc(-c4ccccc4Cl)oc23)[C@H](O)C1 [alvocidib]
Outline: as §1

Tubastatin A = compound: CN1CCc2c(c3ccccc3n2Cc2ccc(C(=O)NO)cc2)C1 [Tubastatin A]
Outline: as §1

[1] = compound: CNC(=O)C1=CC=CC=C1NC2=NC(=NC=C2Cl)NC3=C(C=C(C=C3)N4CCOCC4)OC
Outline: as §1

defactinib = compound: CNC(=O)c1ccc(Nc2ncc(C(F)(F)F)c(NCc3nccnc3N(C)S(C)(=O)=O)n2)cc1 [defactinib]
Outline: as §1

rucaparib = compound: CNCc1ccc(-c2[nH]c3cc(F)cc4c3c2CCNC4=O)cc1 [rucaparib]
Outline: as §1

[2] = compound: CNc1nc(-c2ccc3c(N)n[nH]c3c2)cc(N2C[C@@H](C(=O)NC3CCCCC3)CC[C@H]2C)n1
Outline: as §1

encorafenib = compound: COC(=O)N[C@@H](C)CNc1nccc(-c2cn(C(C)C)nc2-c2cc(Cl)cc(NS(C)(=O)=O)c2F)n1 [encorafenib]
Outline: as §1

[3] = compound: COC(=O)[C@H](CCSC)NC(=O)C1=C(C=C(C=C1)NC[C@H](CS)N)C2=CC=CC=C2
Outline: as §1

Measured: log2 fold change

STK26 (UniProt Q9P289)
Sequence of UniProt Q9P289 (Q9P289 whole entry, looked up): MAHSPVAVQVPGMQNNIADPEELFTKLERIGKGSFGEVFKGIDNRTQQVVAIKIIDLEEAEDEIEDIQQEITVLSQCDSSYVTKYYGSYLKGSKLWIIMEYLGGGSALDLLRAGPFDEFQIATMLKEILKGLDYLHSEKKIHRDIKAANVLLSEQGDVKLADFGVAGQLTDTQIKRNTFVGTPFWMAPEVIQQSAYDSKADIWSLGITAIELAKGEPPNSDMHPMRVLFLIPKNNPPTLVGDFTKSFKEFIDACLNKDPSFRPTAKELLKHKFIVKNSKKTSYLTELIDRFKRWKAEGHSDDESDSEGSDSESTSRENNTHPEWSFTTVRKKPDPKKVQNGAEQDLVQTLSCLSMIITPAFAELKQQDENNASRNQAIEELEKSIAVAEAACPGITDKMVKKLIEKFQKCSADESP
inactive: saracatinib -0.027 | sotrastaurin 0.009 | alvocidib 0.018 | Tubastatin A -0.049 | [1] -0.057 | defactinib 0.067 | rucaparib -0.005 | [2] -0.001 | encorafenib 0.032 | [3] 0.054

STARD3NL (UniProt O95772)
inactive: saracatinib 0.103 | sotrastaurin -0.004 | alvocidib -0.01 | Tubastatin A -0.05 | [1] 0.013 | defactinib -0.007 | rucaparib -0.164 | [2] -0.052 | encorafenib 0.068 | [3] -0.046

THRAP3 (UniProt Q9Y2W1)
inactive: saracatinib 0.035 | sotrastaurin 0.008 | alvocidib 0.094 | Tubastatin A 0.048 | [1] -0.266 | defactinib -0.29 | rucaparib -0.002 | [2] -0.047 | encorafenib -0.015 | [3] 0.019

SLC30A10 (UniProt Q6XR72)
Sequence of UniProt Q6XR72 (Q6XR72 whole entry, looked up): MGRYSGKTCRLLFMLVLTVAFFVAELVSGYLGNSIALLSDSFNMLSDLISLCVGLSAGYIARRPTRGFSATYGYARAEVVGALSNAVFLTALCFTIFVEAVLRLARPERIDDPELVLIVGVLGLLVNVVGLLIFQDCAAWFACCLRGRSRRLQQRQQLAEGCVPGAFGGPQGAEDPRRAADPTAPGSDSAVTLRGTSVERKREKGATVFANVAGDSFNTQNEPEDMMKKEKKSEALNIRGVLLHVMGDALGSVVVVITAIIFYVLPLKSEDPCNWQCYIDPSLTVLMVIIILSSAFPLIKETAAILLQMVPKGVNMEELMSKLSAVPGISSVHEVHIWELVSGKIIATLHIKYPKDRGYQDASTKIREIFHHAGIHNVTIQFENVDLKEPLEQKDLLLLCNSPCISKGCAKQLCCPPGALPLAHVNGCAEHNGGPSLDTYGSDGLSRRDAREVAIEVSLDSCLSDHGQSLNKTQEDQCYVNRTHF
inactive: saracatinib -0.075 | sotrastaurin 0.031 | alvocidib -0.031 | Tubastatin A 0.008 | [1] -0.025 | defactinib 0.012 | rucaparib -0.073 | [2] -0.036 | encorafenib 0.001 | [3] -0.011

SMC5 (UniProt Q8IY18)
inactive: saracatinib -0.005 | sotrastaurin -0.075 | alvocidib 0 | Tubastatin A -0.034 | [1] 0.056 | defactinib -0.05 | rucaparib 0.015 | [2] -0.046 | encorafenib -0.045 | [3] -0.014

ST3GAL2 (UniProt Q16842)
inactive: saracatinib -0.103 | sotrastaurin 0.036 | alvocidib -0.017 | Tubastatin A 0.107 | [1] 0.129 | defactinib -0.02 | rucaparib 0.093 | [2] 0.138 | encorafenib 0.06 | [3] -0.136

SPG21 (UniProt Q9NZD8)
inactive: saracatinib 0.007 | sotrastaurin -0.005 | alvocidib -0.097 | Tubastatin A 0.016 | [1] -0.015 | defactinib -0.134 | rucaparib 0.089 | [2] 0.211 | encorafenib -0.022 | [3] 0.01

STXBP2 isoform 3 (UniProt Q15833)
Sequence of UniProt Q15833 (Q15833 whole entry, looked up): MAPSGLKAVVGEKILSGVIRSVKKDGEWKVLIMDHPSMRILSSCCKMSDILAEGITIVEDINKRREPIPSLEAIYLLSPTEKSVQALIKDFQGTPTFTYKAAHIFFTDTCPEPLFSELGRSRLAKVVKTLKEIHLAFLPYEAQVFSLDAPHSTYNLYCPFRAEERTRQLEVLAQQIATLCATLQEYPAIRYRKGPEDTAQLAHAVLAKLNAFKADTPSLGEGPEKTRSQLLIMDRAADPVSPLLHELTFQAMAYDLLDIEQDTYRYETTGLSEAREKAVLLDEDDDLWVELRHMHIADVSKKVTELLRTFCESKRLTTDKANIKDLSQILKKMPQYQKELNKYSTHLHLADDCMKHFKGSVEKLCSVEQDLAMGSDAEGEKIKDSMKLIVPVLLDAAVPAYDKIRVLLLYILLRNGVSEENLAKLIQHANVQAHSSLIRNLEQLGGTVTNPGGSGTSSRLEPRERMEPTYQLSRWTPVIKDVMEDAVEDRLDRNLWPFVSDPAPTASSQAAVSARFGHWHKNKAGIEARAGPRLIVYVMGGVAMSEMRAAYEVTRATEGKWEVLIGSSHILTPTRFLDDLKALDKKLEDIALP
inactive: saracatinib -0.138 | sotrastaurin -0.242 | alvocidib -0.113 | Tubastatin A 0.085 | [1] -0.091 | defactinib -0.133 | rucaparib 0.157 | [2] 0.142 | encorafenib 0.176 | [3] -0.203

SMAD9 (UniProt O15198)
inactive: saracatinib 0.076 | sotrastaurin 0.078 | alvocidib -0.065 | Tubastatin A -0.003 | [1] -0.013 | defactinib -0.076 | rucaparib -0.094 | [2] 0.055 | encorafenib -0.001 | [3] -0.049

SYNE2 isoform 2 (UniProt Q8WXH0)
inactive: saracatinib -0.121 | sotrastaurin -0.005 | alvocidib 0.156 | Tubastatin A 0.071 | [1] -0.109 | defactinib 0.029 | rucaparib -0.045 | [2] 0.049 | encorafenib -0.107 | [3] -0.006

TM9SF4 (UniProt Q92544)
inactive: saracatinib -0.028 | sotrastaurin 0.017 | alvocidib -0.008 | Tubastatin A -0.015 | [1] 0.013 | defactinib 0.037 | rucaparib 0.043 | [2] -0.046 | encorafenib 0.039 | [3] -0.03

SLC7A6OS (UniProt Q96CW6)
Sequence of UniProt Q96CW6 (Q96CW6 whole entry, looked up): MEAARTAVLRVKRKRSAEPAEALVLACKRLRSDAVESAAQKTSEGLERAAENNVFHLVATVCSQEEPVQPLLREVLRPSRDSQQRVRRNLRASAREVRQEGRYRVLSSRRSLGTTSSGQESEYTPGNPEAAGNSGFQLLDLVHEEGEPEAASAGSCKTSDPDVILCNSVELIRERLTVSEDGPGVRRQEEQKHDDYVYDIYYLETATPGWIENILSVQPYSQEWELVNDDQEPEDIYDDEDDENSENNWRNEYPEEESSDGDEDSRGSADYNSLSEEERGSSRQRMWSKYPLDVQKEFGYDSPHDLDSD
inactive: saracatinib 0.14 | sotrastaurin 0.008 | alvocidib 0.024 | Tubastatin A -0.001 | [1] 0.031 | defactinib -0.144 | rucaparib -0.05 | [2] -0.078 | encorafenib -0.004 | [3] 0.06

STK11IP (UniProt Q8N1F8)
inactive: saracatinib 0.001 | sotrastaurin -0.138 | alvocidib -0.184 | Tubastatin A 0.084 | [1] 0.097 | defactinib -0.074 | rucaparib 0.1 | [2] -0.039 | encorafenib 0.265 | [3] 0.007

STK25 (UniProt O00506)
inactive: saracatinib -0.045 | sotrastaurin 0.088 | alvocidib 0.028 | Tubastatin A -0.007 | [1] -0.078 | defactinib -0.041 | rucaparib 0.011 | [2] -0.012 | encorafenib 0.039 | [3] 0.051

SP1 (UniProt P08047)
inactive: saracatinib 0.022 | sotrastaurin 0.016 | alvocidib 0.023 | Tubastatin A -0.054 | [1] -0.015 | defactinib 0.01 | rucaparib 0.066 | [2] -0.023 | encorafenib -0.019 | [3] 0.025

STAT3 (UniProt P40763)
Sequence of UniProt P40763 (P40763 whole entry, looked up): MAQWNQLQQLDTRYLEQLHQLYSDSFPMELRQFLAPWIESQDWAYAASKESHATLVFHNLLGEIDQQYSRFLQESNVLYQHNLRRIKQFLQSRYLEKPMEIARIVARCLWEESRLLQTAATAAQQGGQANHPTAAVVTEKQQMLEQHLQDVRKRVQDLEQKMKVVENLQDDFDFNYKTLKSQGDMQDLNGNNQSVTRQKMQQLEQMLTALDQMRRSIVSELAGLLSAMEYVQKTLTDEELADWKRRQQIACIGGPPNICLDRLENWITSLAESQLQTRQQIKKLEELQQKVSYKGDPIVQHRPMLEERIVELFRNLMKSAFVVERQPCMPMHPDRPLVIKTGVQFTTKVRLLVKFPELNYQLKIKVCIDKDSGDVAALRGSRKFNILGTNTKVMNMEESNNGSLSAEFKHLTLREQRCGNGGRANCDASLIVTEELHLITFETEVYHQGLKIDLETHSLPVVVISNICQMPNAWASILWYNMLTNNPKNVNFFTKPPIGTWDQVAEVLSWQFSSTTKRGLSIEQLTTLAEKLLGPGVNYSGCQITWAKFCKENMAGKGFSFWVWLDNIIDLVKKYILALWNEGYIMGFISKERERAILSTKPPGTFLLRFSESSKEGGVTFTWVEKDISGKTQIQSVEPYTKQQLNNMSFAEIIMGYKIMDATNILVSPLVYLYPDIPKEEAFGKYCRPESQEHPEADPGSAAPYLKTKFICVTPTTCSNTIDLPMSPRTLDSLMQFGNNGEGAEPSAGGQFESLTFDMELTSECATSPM
inactive: saracatinib 0.025 | sotrastaurin -0.144 | alvocidib -0.112 | Tubastatin A 0.05 | [1] 0.029 | defactinib -0.124 | rucaparib -0.062 | [2] -0.017 | encorafenib 0.077 | [3] -0.012

SNW1 (UniProt Q13573)
Sequence of UniProt Q13573 (Q13573 whole entry, looked up): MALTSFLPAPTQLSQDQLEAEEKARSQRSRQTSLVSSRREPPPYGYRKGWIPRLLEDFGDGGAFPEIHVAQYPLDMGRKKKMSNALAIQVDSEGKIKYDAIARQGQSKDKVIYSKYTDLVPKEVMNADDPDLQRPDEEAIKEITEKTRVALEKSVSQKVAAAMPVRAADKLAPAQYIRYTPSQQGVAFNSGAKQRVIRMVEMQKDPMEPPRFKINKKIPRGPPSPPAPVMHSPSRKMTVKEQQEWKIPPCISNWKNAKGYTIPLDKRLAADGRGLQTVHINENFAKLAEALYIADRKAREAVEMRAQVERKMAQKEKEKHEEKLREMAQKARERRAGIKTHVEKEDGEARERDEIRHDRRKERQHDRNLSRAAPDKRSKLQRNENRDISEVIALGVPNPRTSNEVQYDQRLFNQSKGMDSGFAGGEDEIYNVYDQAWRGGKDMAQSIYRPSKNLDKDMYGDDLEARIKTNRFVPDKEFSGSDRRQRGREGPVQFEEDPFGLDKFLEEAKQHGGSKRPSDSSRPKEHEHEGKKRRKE
inactive: saracatinib 0.01 | sotrastaurin 0.003 | alvocidib 0.128 | Tubastatin A -0.033 | [1] 0.038 | defactinib 0.131 | rucaparib 0.042 | [2] -0.082 | encorafenib -0.005 | [3] -0.005

SPAST (UniProt Q9UBP0)
inactive: saracatinib -0.016 | sotrastaurin -0.015 | alvocidib -0.203 | Tubastatin A 0.003 | [1] -0.01 | defactinib -0.056 | rucaparib 0.073 | [2] 0.115 | encorafenib 0.038 | [3] -0.037

SNRPD3 (UniProt P62318)
inactive: saracatinib 0.004 | sotrastaurin 0.068 | alvocidib 0.069 | Tubastatin A -0.097 | [1] 0.038 | defactinib 0.137 | rucaparib 0.017 | [2] -0.098 | encorafenib -0.027 | [3] -0.003

SUN1 isoform 9 (UniProt O94901)
inactive: saracatinib -0.023 | sotrastaurin -0.178 | alvocidib 0 | Tubastatin A -0.048 | [1] -0.108 | defactinib 0.049 | rucaparib 0.083 | [2] -0.038 | encorafenib -0.018 | [3] -0.029

SNUPN (UniProt O95149)
inactive: saracatinib 0.052 | sotrastaurin -0.069 | alvocidib -0.061 | Tubastatin A -0.036 | [1] -0.019 | defactinib -0.056 | rucaparib -0.027 | [2] -0.04 | encorafenib 0.021 | [3] 0.028

SRI (UniProt P30626)
inactive: saracatinib -0.034 | sotrastaurin -0.017 | alvocidib -0.062 | Tubastatin A 0.039 | [1] 0.034 | defactinib -0.108 | rucaparib -0.012 | [2] -0.021 | encorafenib -0.03 | [3] -0.022

TGFBI (UniProt Q15582)
inactive: saracatinib 0.017 | sotrastaurin 0.171 | alvocidib 0.054 | Tubastatin A -0.005 | [1] -0.014 | defactinib -0.037 | rucaparib -0.06 | [2] -0.113 | encorafenib 0.006 | [3] 0.098

TIMM44 (UniProt O43615)
inactive: saracatinib -0.055 | sotrastaurin -0.132 | alvocidib -0.044 | Tubastatin A -0.055 | [1] -0.012 | defactinib -0.035 | rucaparib -0.12 | [2] -0.057 | encorafenib 0.054 | [3] 0.007

SLC30A7 (UniProt Q8NEW0)
inactive: saracatinib 0.077 | sotrastaurin 0.101 | alvocidib -0.105 | Tubastatin A -0.107 | [1] 0.016 | defactinib -0.051 | rucaparib 0.02 | [2] -0.026 | encorafenib 0.059 | [3] 0.029

STRN (UniProt O43815)
inactive: saracatinib 0.022 | sotrastaurin 0.026 | alvocidib -0.097 | Tubastatin A 0.013 | [1] -0.007 | defactinib -0.076 | rucaparib -0.007 | [2] -0.026 | encorafenib 0.017 | [3] -0.017

SRCAP (UniProt Q6ZRS2)
active: Tubastatin A -0.486
inactive: saracatinib 0.032 | sotrastaurin -0.045 | alvocidib -0.279 | [1] -0.069 | defactinib -0.004 | rucaparib -0.058 | [2] -0.028 | encorafenib 0.009 | [3] -0.015

THADA (UniProt Q6YHU6)
Sequence of UniProt Q6YHU6 (Q6YHU6 whole entry, looked up): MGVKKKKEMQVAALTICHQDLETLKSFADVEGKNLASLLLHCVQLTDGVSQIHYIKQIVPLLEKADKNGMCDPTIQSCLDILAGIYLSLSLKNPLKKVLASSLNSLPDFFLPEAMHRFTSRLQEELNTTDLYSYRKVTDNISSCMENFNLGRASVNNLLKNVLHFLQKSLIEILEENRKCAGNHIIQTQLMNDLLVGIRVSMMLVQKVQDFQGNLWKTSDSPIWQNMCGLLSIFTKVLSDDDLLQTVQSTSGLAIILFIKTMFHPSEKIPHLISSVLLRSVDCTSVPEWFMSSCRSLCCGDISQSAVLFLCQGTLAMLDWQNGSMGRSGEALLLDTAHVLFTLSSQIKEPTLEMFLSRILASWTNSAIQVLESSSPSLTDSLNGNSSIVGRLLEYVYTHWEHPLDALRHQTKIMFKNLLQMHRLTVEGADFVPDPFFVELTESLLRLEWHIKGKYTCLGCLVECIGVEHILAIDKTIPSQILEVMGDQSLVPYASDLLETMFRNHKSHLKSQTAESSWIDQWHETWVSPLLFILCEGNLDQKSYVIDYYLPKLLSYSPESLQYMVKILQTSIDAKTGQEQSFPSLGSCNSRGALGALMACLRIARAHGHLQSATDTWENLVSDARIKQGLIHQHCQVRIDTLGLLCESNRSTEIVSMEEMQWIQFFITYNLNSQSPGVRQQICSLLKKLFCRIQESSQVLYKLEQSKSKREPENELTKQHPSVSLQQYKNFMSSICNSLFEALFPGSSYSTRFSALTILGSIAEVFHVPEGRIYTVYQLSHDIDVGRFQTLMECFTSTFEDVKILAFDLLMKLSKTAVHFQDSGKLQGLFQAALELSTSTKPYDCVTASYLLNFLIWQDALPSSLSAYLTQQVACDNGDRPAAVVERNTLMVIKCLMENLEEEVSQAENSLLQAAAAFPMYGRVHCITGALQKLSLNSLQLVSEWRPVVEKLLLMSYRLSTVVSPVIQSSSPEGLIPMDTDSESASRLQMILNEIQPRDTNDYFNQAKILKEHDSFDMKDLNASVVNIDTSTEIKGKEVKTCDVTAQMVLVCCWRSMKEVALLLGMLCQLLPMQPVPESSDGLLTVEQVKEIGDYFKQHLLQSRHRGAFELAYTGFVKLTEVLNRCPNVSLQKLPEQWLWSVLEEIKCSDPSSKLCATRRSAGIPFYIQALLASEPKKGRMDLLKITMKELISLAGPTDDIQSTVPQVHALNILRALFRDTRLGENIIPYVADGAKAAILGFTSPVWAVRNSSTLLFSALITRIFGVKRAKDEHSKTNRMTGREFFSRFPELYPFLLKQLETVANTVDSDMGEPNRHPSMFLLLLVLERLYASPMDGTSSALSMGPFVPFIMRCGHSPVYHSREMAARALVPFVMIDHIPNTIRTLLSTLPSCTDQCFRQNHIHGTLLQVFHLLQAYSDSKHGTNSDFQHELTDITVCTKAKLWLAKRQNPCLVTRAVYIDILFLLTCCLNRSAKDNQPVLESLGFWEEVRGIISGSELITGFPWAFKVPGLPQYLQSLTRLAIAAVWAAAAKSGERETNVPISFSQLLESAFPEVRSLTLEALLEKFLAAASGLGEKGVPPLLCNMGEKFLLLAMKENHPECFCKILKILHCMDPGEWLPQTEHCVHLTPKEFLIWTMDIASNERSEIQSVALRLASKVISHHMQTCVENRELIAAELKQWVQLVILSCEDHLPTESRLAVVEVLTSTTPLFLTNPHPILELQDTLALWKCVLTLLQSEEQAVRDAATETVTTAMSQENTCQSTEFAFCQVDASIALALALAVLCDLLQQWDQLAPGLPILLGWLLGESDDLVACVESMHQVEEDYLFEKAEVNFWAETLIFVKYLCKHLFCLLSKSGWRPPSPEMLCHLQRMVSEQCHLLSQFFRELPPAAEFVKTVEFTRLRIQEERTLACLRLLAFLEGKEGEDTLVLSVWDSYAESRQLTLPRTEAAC
inactive: saracatinib 0 | sotrastaurin -0.104 | alvocidib -0.095 | Tubastatin A 0.073 | [1] -0.036 | defactinib -0.079 | rucaparib -0.017 | [2] 0.047 | encorafenib 0.09 | [3] -0.014

SPCS2 (UniProt Q15005)
inactive: saracatinib -0.029 | sotrastaurin -0.054 | alvocidib -0.058 | Tubastatin A -0.026 | [1] 0.062 | defactinib -0.026 | rucaparib -0.062 | [2] 0.038 | encorafenib 0.044 | [3] 0.021

SLC38A9 (UniProt Q8NBW4)
inactive: saracatinib 0.053 | sotrastaurin -0.184 | alvocidib -0.024 | Tubastatin A -0.05 | [1] 0.025 | defactinib -0.038 | rucaparib -0.048 | [2] -0.073 | encorafenib -0.001 | [3] 0.001
